From PubChem BioAssay
CHX counter = counter-screen for Shiga toxin inhibitors: cycloheximide protein synthesis inhibition. cell reporter, cycloheximide protein synthesis inhibition counterscreen. AID 2314. max response, %. actives 12% (n = 300,000); in the data active = max response mostly above about 13%, no sharp cut-off; inactive = mostly below about 14%; note: read at 38.3 µM for the half of the compounds with a filed dose
SARS PLpro yeast = blocks SARS-CoV papain-like protease in a yeast assay; S. cerevisiae expressing SARS-CoV PLpro, growth rescue; Potency, µM (top dose mostly 32.9 µM), hits mostly activators; actives 0.19% (n = 330,000); note: nearly all actives have a fitted effect of over 55% in size
Pf growth 96h = inhibits malaria parasite growth, 96 h. P. falciparum luciferase reporter growth, 96 h. Potency, µM (series often up to 28.7 µM), actives largely listed as inhibitors. actives 6.9% (n = 320,000); active = well fitted inhibition curve with a large enough effect; inconclusive = small, poorly fitted or top-dose-only effect, or another doubt; inactive = no such curve, though single readings can be large or run the other way
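Luminescence readout: decreased luciferase signal marks inhibited growth of reporter-expressing P. falciparum in infected red cells (2% hematocrit, 0.05% parasitemia final), exposed to compound two generations (96 h, 37 C, 5% CO2).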
Shiga inhibitor = Shiga toxin inhibition; Vero cells, Shiga toxin protein synthesis inhibition reporter; inhibition, % at 38.7 µM; actives 9.2% (n = 290,000); AID 2315; in the data active = inhibition mostly above about 28%, no sharp cut-off; inactive = mostly below about 43%
Pf growth 48h = P. falciparum growth inhibition at 48 hours (one generation) | P. falciparum luciferase growth in erythrocytes, 48 h | Potency, µM (highest dose often 28.7 µM), usual class: inhibitors | actives 5.9% (n = 310,000) | AID 504832; active = well fitted inhibition curve with a large enough effect; inconclusive = small, poorly fitted or top-dose-only effect, or another doubt; inactive = no such curve, though single readings can be large or run the other way
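Luminescence readout; reporter = integrated firefly luciferase in P. falciparum. RBC culture at 2% hematocrit, 0.1% parasitemia final, 37 C/5% CO2; decreased signal taken as growth inhibition.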
NS1 function inh = inhibitors of influenza NS1 protein function | AID 2326 | actives 0.4% (n = 270,000) | Potency, µM (highest dose often 46.1 µM); note: actives are rising curves; nearly all actives have a fitted effect of over 50% in size
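Recovery from NS1-induced slow growth read by OD600 in budding yeast switched to galactose assay medium (pH 6.0, -URA) at 1:100 dilution. Compound 23 nl per well; the matching strain lacking NS1 serves as control.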
Flu NS1 inh = validation of influenza NS1 protein function inhibitors. shares compounds with NS1 function inh. activity change, negative = inhibition, % at 32.9 µM. 1,400 tested, under 10 active. AID 492980. influenza NS1 function cell assay, 15-point titration
Flu PR8 replic = influenza virus titer reduction, NS1 project. shares compounds with NS1 function inh. MDCK infected influenza A/PR/8/34, virus titer TCID50; active compounds read low. virus titer (log TCID50), log10 TCID50 at 5 µM. actives 30% (n = 95); call rule not given here
Numbers stand for hits; i = inactive; ? = inconclusive; nt = no result shown; [ ] = remark or other dose. An excerpt weighted towards active compounds, which were near 21% of everything screened. Unless noted, calls come from the whole dose curve.

SMILES | CHX counter | SARS PLpro yeast | Pf growth 96h | Shiga inhibitor | Pf growth 48h | NS1 function inh | Flu NS1 inh | others
COc1ccc(-c2nn(-c3ccccc3)cc2/C=C2/SC(=S)N(CCC(=O)O)C2=O)c(C)c1 | i | i | 5.9µM | i | i | 11µM | ?
O=C(CSc1ncn[nH]1)NCCCc1ccccc1 | i | i | nt | i | i | ? | nt
COc1ccc(CNC(=O)CCSCc2cccc(Cl)c2)cc1 | i | i | i | i | i | i | nt
CCCCNC(=O)/C(=C\c1ccc([N+](=O)[O-])o1)NC(=O)c1ccccc1 | i | i | i | i | ? | nt | nt
Cc1ccc2cc(C3C(C#N)=C(N)Oc4c3ccc3cccnc43)c(=O)[nH]c2c1 (stereo not drawn) | i | i | 2.6µM | i | ? | 2.8µM | i
O=C(/C(=N/N=C/c1ccc(O)c(O)c1O)c1ccccc1)c1ccccc1 | i | i | ? | i | 10µM | 3.2µM | ?
CCOc1cc(/C=C2\SC(=Nc3ccccc3)N(c3ccccc3)C2=O)ccc1OCC(=O)O | i | i | ? | i | ? | ? | i
CCCOc1nc2c(c(=O)n(C)c(=O)n2C)n1C | i | i | i | i | i | i | nt
CC(C)C(O)P(=O)(OCc1ccccc1)c1ccc(N(C)C)cc1 (stereo not drawn) | i | i | i | i | i | i | nt
CN(C)S(=O)(=O)c1ccc(N2CCCC2)c(C(=O)Nc2nc3c(ccc4ccccc43)s2)c1 | i | i | 13µM | i | ? | 14µM | i
Cc1ccc(-c2cc(N)n(Cc3ccc(Cl)cc3)n2)cc1 | i | i | ? | i | i | 5µM | i
COC(=O)c1ccsc1NS(=O)(=O)c1ccccc1 | i | i | i | i | i | i | nt
CCCCn1c(N)c(N(CC(C)C)C(=O)C2=NN(c3cc(C)ccc3C)C(=O)CC2)c(=O)[nH]c1=O | nt | i | i | nt | i | nt | nt
S=c1[nH]c2cc(Cl)c3cccnc3c2o1 | i | i | i | i | ? | 4µM | i
COc1ccc(N(CC(=O)NCCC(C)C)C(=O)c2snc(C(=O)NC3CCCCC3)c2N)c(OC)c1 | i | i | i | i | ? | 13µM | i
Cc1cc(N2C(=O)[C@@H]3[C@H](C2=O)[C@@H]2C[C@H]3C(Br)C2Br)no1 (stereo partly drawn) | i | i | i | i | i | i | nt
Cc1oc(C)c2c(=O)ccc3c(c12)OC(N)=C(C#N)C3c1ccc(F)cc1 (stereo not drawn) | i | i | i[5.75 µM] | i | 13µM | 8.9µM | i
CC(=O)CCC(=O)N1CCCC(N2CCN(c3cccc(Cl)c3)CC2)C1 (stereo not drawn) | i | i | i | i | i | i | nt
O=C(/C=C/c1ccc(Cl)c([N+](=O)[O-])c1)Nc1ccc(N2CCCC2)cc1 | i | i | ? | i | i | ? | i
Cc1cc2cc(CNS(=O)(=O)c3ccc4ccccc4c3)ccc2n1C | i | i | ? | i | ? | 10µM | i
O=C(O)CCC(=O)Nc1nnc(C(F)(F)F)s1 | i | i | i | i | i | i | nt
Cc1cc(OCC(=O)NC(Cc2ccc(Cl)cc2)C(=O)O)c2c(C)c(C)c(=O)oc2c1 (stereo not drawn) | i | i | i | i | i | 7.9µM | ? | Flu PR8 replic=i
CCOC(=O)C1C(c2ccc(O)c(OC)c2)NC(=S)NC1(O)C(F)(F)F (stereo not drawn) | i | i | i | i | i | i | nt
O=C(/C=C/c1ccc(Br)cc1)c1ccc(NC2=NCCCS2)cc1 | i | i | ? | i | ? | ? | ?
COc1ccc(-c2nc(NC(=O)C3CC(=O)N(c4ccc5c(c4)OCCO5)C3)sc2C)cc1 (stereo not drawn) | 28 | i | ? | i | i | 11µM | i
SMILES | CHX counter | SARS PLpro yeast | Pf growth 96h | Shiga inhibitor | Pf growth 48h | NS1 function inh | Flu NS1 inh | others
COc1ccc(-c2cc(C(=O)Nc3cc(C)n(Cc4ccc(Cl)cc4)n3)no2)cc1OC | i | i | i | i | ? | 5µM | i
Cc1cc(Nc2cccc(C(F)(F)F)c2)n2nc(C)nc2n1 | i | i | i | i | ? | i | nt
O=[N+]([O-])c1ccccc1S(=O)(=O)Nc1ccc2c(c1)OCCO2 | i | i | i | i | i | i | nt
COc1ccc(-c2ncnc(C(F)(F)F)c2-c2csc(C)n2)c(O)c1 | i | i | ? | i | ? | i | nt
COc1ccc(-n2c(SCC(=O)Nc3ccc4c(c3)OCO4)nc3ccccc3c2=O)cc1 | i | i | i | i | ? | 22µM | i
COc1ccc(C(=O)OCC(=O)NC2CCCC2)cc1OC | i | i | i | i | i | i | nt
COc1ccc(CC(=O)N/N=C/c2sccc2C)cc1 | i | i | i | i | i | i | nt
O=C(COC(=O)COc1ccccc1)Nc1ccc(S(=O)(=O)N2CCOCC2)cc1 | i | i | i | i | i | nt | nt
Cc1ccc2nc(N/N=C/c3ccccc3F)nc(-c3ccccc3)c2c1 | i | i | ? | i | i | i | nt
CC(=O)OC1c2c(ccc3ccc(=O)oc23)OC(C)(C)C1OC(=O)CC(C)C (stereo not drawn) | i | i | ? | i | i | i | nt
Cc1cc(OCC(=O)NC(Cc2ccc(Cl)cc2)C(=O)O)c2c3c(c(=O)oc2c1)CCCC3 (stereo not drawn) | i | i | ? | i | ? | 3.2µM | i
CCOC(=O)c1c(NC(=O)CSc2nnc(-c3ccncc3)n2Cc2ccco2)sc(C)c1C | i | i | nt | i | i | i | nt
Cc1ccc(NC(=O)c2ccc(NS(=O)(=O)c3cccc4cccnc34)cc2)cc1 | i | i | i | i | i | i | nt
O=S(=O)(c1ccccc1F)N1CCN(c2nc3ccccc3s2)CC1 | i | i | i | i | i | i | nt
COc1ccccc1OCCNC(=O)Nc1cc(F)c(F)cc1Cl | i | i | i | i | i | i | nt
CCc1ccc(N=C2NC(=O)/C(=C/c3ccc(OCC(=O)O)c(OC)c3)S2)cc1 | i | i | ? | i | i | 11µM | i
Cc1ccc(S(=O)(=O)NNC(=O)c2ccoc2C)cc1 | i | i | i | i | i | i | nt
CCC1(CC)NC(=O)N(CC(=O)OCn2nnc3ccccc3c2=O)C1=O | i | i | i | i | nt | 7.1µM | i
O=C(NCC(c1ccc(F)cc1)N1CCOCC1)c1cccc(Br)c1 (stereo not drawn) | i | i | i | i | i | nt | nt
NNC(=O)c1oc2nc(-c3ccccc3)cc(-c3ccccc3)c2c1N | i | i | ? | i | nt | 10µM | i
O=C(CSc1nnc(Nc2ccccc2)s1)Nc1cccc(S(=O)(=O)N2CCCCC2)c1 | 49 | i | i | 58 | ? | 11µM | ?
